The text below walks through data of PubChem BioAssay (Tox21).

Assay [1] is described as follows: qHTS assay to identify small molecule agonists of the estrogen receptor alpha (ER-alpha) signaling pathway in the presence of an antagonist - cell viability counter screen (AID 1259386).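 Further: series mostly up to about 92 µM; cells exposed to compounds for 22 h at 37 °C before the viability read; nearly all actives have a fitted effect of over 30% in size.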 The gist of the method: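 Cell viability in VM7Luc4E2 cells (endogenous full-length ER-alpha) measured by CellTiter-Fluor fluorescence in the same wells as the luciferase screen. Cells pre-cultured 5 days in charcoal-stripped serum, then treated 22 h with compounds at 15 concentrations plus 10.0nM ICI-182,780.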

For assay [2], the target named is Progesterone receptor (Homo sapiens) (UniProt P06401). Nature of the assay: qHTS assay to identify small molecule agonists of the progesterone receptor (PR) signaling pathway (AID 1346784; calls by dose curve; further: nearly all actives have a fitted effect of over 30% in size). The gist of the method:
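Reporter assay, GripTite PR-UAS-bla HEK 293T cells: 16 hr exposure to DMSO-dissolved compounds at 37C, 5% CO2, in steroid-depleted (2% charcoal-stripped FBS) medium; beta-lactamase measured by FRET fluorescence.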

Assay [3] has the same target. Nature of the assay: qHTS assay to identify small molecule antagonists of the progesterone receptor (PR) signaling pathway (AID 1346795; active means well fitted inhibition curve with a large enough effect in the signal ratio in the repeat runs, not every such curve was filed as active; the % refers to the signal ratio; further: potency means the concentration at half of the fitted maximal effect). In outline: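 Stimulus R5020 at 1 nM final; cells HEK293T PR-UAS-bla; medium with 2% charcoal-stripped FBS; compound exposure 16 hr at 37C, 5% CO2; detection by FRET beta-lactamase substrate, 2 hr, room temperature.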
Assay [4] in a line: qHTS assay to identify small molecule antagonists of the progesterone receptor (PR) signaling pathway - cell viability counter screen (AID 1346798). Further: series mostly up to about 92 µM; nearly all actives have a fitted effect of over 50% in size. The gist of the method: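 In the same plates used for the beta-lactamase readout, cell viability of compound- and R5020-treated PR-UAS-bla HEK293T cells (16 hr, 37C) was assessed by CellTiter-Glo luminescence.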
A short description of assay [5]: qHTS assay to identify small molecule agonists of the progesterone receptor (PR) signaling pathway - cell viability counter screen (AID 1346799; calls by dose curve; further: nearly all actives have a fitted effect of over 45% in size). The gist of the method: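 Multiplexed viability read: CellTiter-Glo luminescence, 30 min RT, following LiveBLAzer FRET measurement on PR-UAS-bla HEK293T cells exposed to compounds 16 hr.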
Assay [6] in a line: qHTS assay to identify small molecule antagonists of the TGF-beta/Smad signaling pathway - cell viability counter screen (AID 1346824). Further: nearly all actives have a fitted effect of over 50% in size. In outline:
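Cytotoxicity counter-screen run in the same wells as the beta-lactamase Smad reporter read: CellTiter-Glo luminescence after 30 min at room temperature. HEK 293T SBE-bla cells had 5 hr compound exposure at 37 C with TGF-beta1 (0.25 ng/mL stock).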

Assay [7] in a line: qHTS assay to identify small molecule agonists of the TGF-beta/Smad signaling pathway - cell viability counter screen (AID 1346829). Further: top concentration of the series differs between compounds; nearly all actives have a fitted effect of over 45% in size. The gist of the method: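 Compound-treated SBE-bla HEK 293T cells (5 hr, 37 C) were assessed for viability with CellTiter-Glo in parallel with the reporter read.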
Assay [8] in a line: qHTS assay to identify small molecule agonists of the TGF-beta/Smad signaling pathway (AID 1346859; active means well fitted activation curve with a large enough effect in the signal ratio in the repeat runs, not every such curve was filed as active; the % refers to the signal ratio; further: series mostly up to about 77 µM). The gist of the method:
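Screening used HEK 293T SBE-bla cells at 4,000/well. Test agents: 5 hr, 37 C. Detection: FRET substrate, 2 hr RT, then excitation 405 nm with emissions at 460 and 530 nm.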

Assay [9] concerns the target Thyrotropin-releasing hormone receptor (Homo sapiens) (UniProt P34981). Kind of assay: qHTS assay to identify small molecule agonists of the thyrotropin-releasing hormone receptor (TRHR) signaling pathway (AID 1346891; calls by dose curve; further: series mostly up to about 58 µM). The gist of the method:
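Readout was intracellular calcium fluorescence in TRHR-Hek293 cells. Cells were incubated 18 h, dye-loaded 2 h at 37 °C, and treated with compound in agonist mode.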

Assay [10] in a line: Human pregnane X receptor (PXR) small molecule agonists, qHTS cell viability counter screen (AID 1346977). Further: nearly all actives have a fitted effect of over 50% in size. In outline:
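In each well, the PXR reporter HepG2 line was checked for viability: CellTiter-Fluor reagent added 23hr post-dosing, fluorescence read after 1hr incubation at 37C.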

Assay [11] can be described thus: Caspase-3/7 induction in HepG2 cells by small molecules, qHTS assay (AID 1346978). Further: nearly all actives have a fitted effect of over 15% in size. The gist of the method: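 Caspase-3/7 induction was measured by Caspase-Glo 3/7 luminescence (30 min, room temperature) after a 17 hr compound exposure of wild-type HepG2 cells seeded at 2,000 per well and pre-incubated 5 hr.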
A short description of assay [12]: Caspase-3/7 induction in CHO-K1 cells by small molecules, qHTS cell viability counter screen (AID 1346979). Further: nearly all actives have a fitted effect of over 35% in size. The gist of the method: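 Following a 5hr settling period, CHO-K1 cells at 1,500 per well received DMSO-dissolved compounds. Cell viability was quantified 16hr later by CellTiter-Fluor fluorescence, measured after 1hr with reagent at 37C.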
A short description of assay [13]: Caspase-3/7 induction in CHO-K1 cells by small molecules, qHTS assay (AID 1346980). Further: nearly all actives have a fitted effect of over 15% in size. The gist of the method:
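Luminescent Caspase-Glo 3/7 read (30min, room temperature) quantified apoptosis induction. Cells were wild-type CHO-K1, treated with compound for 17hr at 37 C and 5% CO2.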

The nature of assay [14]: Caspase-3/7 induction in HepG2 cells by small molecules, qHTS cell viability counter screen (AID 1346981). Further: series mostly up to about 92 µM; nearly all actives have a fitted effect of over 30% in size. The gist of the method:
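Wild-type HepG2 cells, 2,000/well, settled 5 hr at 37 C, 5% CO2 before compound addition. Viability read by CellTiter-Fluor fluorescence, reagent added after 16 hr compound exposure, then 1 hr at 37C, in the same wells as the caspase read.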

Assay [15] addresses Nuclear receptor subfamily 1 group I member 2 (Homo sapiens) (UniProt O75469). Nature of the assay: Human pregnane X receptor (PXR) small molecule agonists, qHTS assay (AID 1346982). Further: nearly all actives have a fitted effect of over 35% in size. Further: potency means the concentration at half of the fitted maximal effect. The gist of the method: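 PXR-Luc HepG2 reporter cells (CYP3A4-driven luciferase) in 5% charcoal-stripped FBS medium, plated 5 h before compound addition, then treated 24 h at 37C. Luciferase read by ONE-Glo luminescence after 30 min at room temperature.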

For assay [16], the target named is Cytochrome P450 2D6 (Homo sapiens) (UniProt P10635). Kind of assay: Cytochrome P450 Family 2 Subfamily D Member 6 (CYP2D6) small molecule antagonists: luciferase reporter qHTS assay (AID 1671196). Further: nearly all actives have a fitted effect of over 50% in size. Further: potency means the concentration at half of the fitted maximal effect. The gist of the method:
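Cell-free P450-Glo system: CYP2D6 with proluciferin substrate was pre-incubated with compound for 10 min, then reacted with NADPH regeneration for 1 h at room temperature. Luciferin product was detected after 20 min, and data were reported as relative luminescence units.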

The target in assay [17] is Nuclear receptor subfamily 1 group I member 2 (Rattus norvegicus) (UniProt Q9R1A7). Nature of the assay: Rat pregnane X receptor (rPXR) activation by small molecules, qHTS assay (AID 1346983). Further: nearly all actives have a fitted effect of over 20% in size. The note with it: rPXR luciferase reporter cells, One-Glo luminescence, 24 h; max activation: stronger effect = higher value. In outline: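 Luminescent readout (One-Glo luciferase, 30 min room temperature) followed 24 hr compound treatment at 37 C of rPXR cells plated 2,000 per well and preincubated 5hr; qHTS format with compounds delivered in DMSO.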

In assay [18] the target is Nuclear receptor subfamily 1 group I member 2 (Homo sapiens) (UniProt O75469). Kind of assay: CYP3A4 induction through human pregnane X receptor (PXR) by small molecules, qHTS assay (AID 1346984). Further: nearly all actives have a fitted effect of over 40% in size. Further: potency means the concentration at half of the fitted maximal effect. The gist of the method:
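DPX-2 HepG2 cells carrying a PXR response element and CYP3A4-promoter luciferase construct, treated with compounds 24 hr at 37C. Then P450-Glo CYP3A4 Luciferin-IPA substrate (3uM final) for 3 hr at 37C, One-Glo added, luminescence read.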

Assay [19] has the same target. Nature of the assay: Human pregnane X receptor (PXR) activation by small molecules, qHTS assay (AID 1346985). Further: nearly all actives have a fitted effect of over 40% in size. The gist of the method: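 DPX-2 cells (HepG2 co-transfected with a PXR response element and a CYP3A4-promoter luciferase construct) were seeded at 2,000 per well, rested 5 hr at 37C, then exposed to DMSO-dissolved compounds for 24 hr. Activation was read as luciferase luminescence.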

Values joined by “and” are separate entries in the source; they are usually repeats but may differ in a detail not shown here. Equal entries are not always repeated. Inconclusive results are not listed. Some compounds were tested as several samples or in several runs, with calls that do not always agree. Active and inactive are the calls of the source. Unless noted, the call rests on the fitted dose curve; in most records, active means well fitted curve in the direction sought with a large enough effect in the repeat runs; inconclusive means weak or mixed curves; inactive means no such curve, though single readings can be large; an effect the other way counts as inactive or inconclusive.
On the % scale 0 is the no-effect control and ±100 the full control effect.

Cytochrome P450 2D6 (Homo sapiens), sequence (P10635 whole entry, looked up): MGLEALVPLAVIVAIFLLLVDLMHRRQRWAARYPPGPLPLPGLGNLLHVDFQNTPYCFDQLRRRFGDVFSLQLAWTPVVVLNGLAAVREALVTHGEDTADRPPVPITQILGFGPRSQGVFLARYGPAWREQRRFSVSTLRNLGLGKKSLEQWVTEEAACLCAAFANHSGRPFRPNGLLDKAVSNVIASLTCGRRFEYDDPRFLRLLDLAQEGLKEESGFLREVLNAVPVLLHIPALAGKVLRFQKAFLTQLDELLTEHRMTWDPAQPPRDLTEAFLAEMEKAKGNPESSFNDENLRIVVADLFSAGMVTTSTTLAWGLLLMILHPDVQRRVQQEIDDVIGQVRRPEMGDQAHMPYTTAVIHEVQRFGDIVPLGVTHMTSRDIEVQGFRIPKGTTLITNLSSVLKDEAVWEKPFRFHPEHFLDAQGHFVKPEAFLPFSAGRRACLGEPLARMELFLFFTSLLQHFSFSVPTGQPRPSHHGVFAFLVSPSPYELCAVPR
Nuclear receptor subfamily 1 group I member 2 (Homo sapiens), sequence (O75469 whole entry, looked up): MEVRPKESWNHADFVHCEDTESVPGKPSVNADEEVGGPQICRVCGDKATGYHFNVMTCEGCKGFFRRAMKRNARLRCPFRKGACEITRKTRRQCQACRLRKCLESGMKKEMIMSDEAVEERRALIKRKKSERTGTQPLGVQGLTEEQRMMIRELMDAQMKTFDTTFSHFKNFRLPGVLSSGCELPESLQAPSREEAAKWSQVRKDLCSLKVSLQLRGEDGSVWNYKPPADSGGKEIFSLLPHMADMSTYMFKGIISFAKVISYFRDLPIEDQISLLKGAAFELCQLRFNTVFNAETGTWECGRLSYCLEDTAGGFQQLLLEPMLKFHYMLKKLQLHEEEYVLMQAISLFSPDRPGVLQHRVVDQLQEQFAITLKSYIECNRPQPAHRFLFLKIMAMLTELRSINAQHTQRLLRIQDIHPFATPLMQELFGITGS
Progesterone receptor (Homo sapiens), sequence (P06401 whole entry, looked up): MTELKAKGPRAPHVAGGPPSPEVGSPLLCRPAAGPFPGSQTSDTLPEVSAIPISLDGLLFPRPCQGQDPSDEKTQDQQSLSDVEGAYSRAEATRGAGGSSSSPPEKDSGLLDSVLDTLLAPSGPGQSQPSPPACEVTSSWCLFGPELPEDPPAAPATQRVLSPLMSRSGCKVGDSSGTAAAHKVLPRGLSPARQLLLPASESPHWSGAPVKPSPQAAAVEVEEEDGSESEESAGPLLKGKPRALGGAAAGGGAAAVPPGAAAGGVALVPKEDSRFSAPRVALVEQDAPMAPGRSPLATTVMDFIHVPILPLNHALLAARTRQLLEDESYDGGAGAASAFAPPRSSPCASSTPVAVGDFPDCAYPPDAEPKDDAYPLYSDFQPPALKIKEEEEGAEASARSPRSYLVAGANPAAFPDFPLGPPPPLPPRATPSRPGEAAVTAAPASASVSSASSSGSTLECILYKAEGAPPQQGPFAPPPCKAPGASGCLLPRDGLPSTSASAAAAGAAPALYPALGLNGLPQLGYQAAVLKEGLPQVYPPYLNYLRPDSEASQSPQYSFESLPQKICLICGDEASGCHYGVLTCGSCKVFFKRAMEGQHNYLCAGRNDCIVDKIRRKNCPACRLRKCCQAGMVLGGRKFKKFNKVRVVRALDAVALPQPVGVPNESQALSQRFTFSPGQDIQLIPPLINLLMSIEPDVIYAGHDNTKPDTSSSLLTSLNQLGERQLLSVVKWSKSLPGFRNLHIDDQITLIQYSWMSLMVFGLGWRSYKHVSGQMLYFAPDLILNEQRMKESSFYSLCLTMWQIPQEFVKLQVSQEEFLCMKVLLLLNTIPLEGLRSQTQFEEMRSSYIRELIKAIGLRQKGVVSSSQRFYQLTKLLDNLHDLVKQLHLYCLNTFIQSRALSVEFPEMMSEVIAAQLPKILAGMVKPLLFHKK
Thyrotropin-releasing hormone receptor (Homo sapiens), sequence (P34981 whole entry, looked up): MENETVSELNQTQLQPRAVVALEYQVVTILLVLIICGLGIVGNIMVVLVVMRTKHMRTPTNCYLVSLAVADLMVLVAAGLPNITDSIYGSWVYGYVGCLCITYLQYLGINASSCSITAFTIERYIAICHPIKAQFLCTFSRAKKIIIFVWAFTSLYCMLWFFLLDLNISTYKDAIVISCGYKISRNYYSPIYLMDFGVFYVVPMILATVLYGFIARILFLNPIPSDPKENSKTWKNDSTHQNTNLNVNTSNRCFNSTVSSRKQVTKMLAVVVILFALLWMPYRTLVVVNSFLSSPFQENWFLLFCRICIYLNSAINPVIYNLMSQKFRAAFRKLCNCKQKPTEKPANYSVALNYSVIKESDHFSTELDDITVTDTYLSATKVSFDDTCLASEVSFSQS
Nuclear receptor subfamily 1 group I member 2 (Rattus norvegicus), sequence (Q9R1A7 whole entry, looked up): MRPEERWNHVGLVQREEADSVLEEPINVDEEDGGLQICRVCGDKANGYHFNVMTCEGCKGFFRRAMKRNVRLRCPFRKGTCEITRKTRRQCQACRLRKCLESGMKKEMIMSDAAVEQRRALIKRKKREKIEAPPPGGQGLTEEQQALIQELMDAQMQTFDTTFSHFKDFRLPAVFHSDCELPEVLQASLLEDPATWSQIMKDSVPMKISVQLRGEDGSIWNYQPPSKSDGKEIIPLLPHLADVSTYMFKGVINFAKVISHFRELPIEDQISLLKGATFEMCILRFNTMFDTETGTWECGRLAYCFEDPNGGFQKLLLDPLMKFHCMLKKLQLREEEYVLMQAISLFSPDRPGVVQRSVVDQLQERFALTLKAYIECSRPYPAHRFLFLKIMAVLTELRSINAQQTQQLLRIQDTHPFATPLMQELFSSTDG

For `CN/C(=C\[N+](=O)[O-])NCCSCc1ccc(CN(C)C)o1`, the Potency entry in assay [1], in [2], in [3], in assay [4], in [5] and in assay [6] was “inactive” in each case. Besides, the Potency result in assay [7], in assay [9], in assay [10], in [11], in [12] and in [14] was “inactive” in each case. The Potency entry in assay [15] and in assay [16] was “inactive” each time. The outcome in [8] and in assay [13] was inactive.
`CC1=NN(c2ccccc2)C(=O)C1`: the Potency entry in assay [1], in assay [2], in assay [3], in assay [4], in assay [5] and in assay [6] was “inactive” throughout. Further, the Potency result in assay [7], in assay [9], in assay [10], in assay [12], in [14] and in assay [15] was “inactive” throughout. The Potency result in [19] was “inactive”. For the same compound, the compound was called inactive in assay [8] and in assay [13]. Moreover, the max activation in [17] is -4.19% (inactive). Also, the Potency in assay [18] is 25.1 µM (active); in [16] it was 31.9 µM (active) and inactive.
On to `CC(C)=CCC/C(C)=C/CO`, for which the Potency entry in assay [1], in assay [2], in [3], in assay [4], in assay [5] and in [6] was “inactive” each time. Besides, the Potency entry in assay [7], in assay [10], in [11], in assay [12] and in assay [14] was “inactive” in each case. The compound was classed as inactive in assay [8] and in [13].
For the compound `CC1(C)O[C@@H]2[C@@H](CO[C@@]3(COS(N)(=O)=O)OC(C)(C)O[C@@H]23)O1`, the Potency result in assay [1], in assay [2], in [3], in assay [4], in [5] and in assay [6] was “inactive” throughout. Further, the Potency result in assay [7], in assay [9], in assay [10], in assay [12], in assay [14] and in [15] was “inactive” throughout. Moreover, the Potency result in assay [18], in [19] and in assay [16] was “inactive” throughout. Moreover, the compound was classed as inactive in assay [8] and in assay [13]. In assay [17], the max activation was -4.73% (inactive).
Consider `NC(=O)OCC(COC(N)=O)c1ccccc1`, for which the Potency result in assay [1], in [2], in assay [3], in [4], in assay [5] and in assay [6] was “inactive” each time. Moreover, the Potency result in [7], in assay [9], in assay [10], in assay [12], in assay [14] and in assay [15] was “inactive” in each case. For the same compound, in assay [16], the Potency entry is “inactive”. The result in assay [8] and in assay [13] was inactive.
In the case of `CCCCOCCOCCOC(C)=O`, the Potency entry in assay [1], in assay [2], in [3], in assay [4], in assay [5] and in assay [6] was “inactive” in each case. Besides, the Potency entry in assay [7], in [9], in [10], in [12], in assay [14] and in assay [15] was “inactive” throughout. The Potency result in assay [16] is “inactive”. Further, the outcome in [8] and in [13] was inactive.
For `OCCCc1ccccc1`, the Potency result in assay [1], in assay [2], in assay [3], in assay [4], in assay [5] and in [6] was “inactive” in each case. Besides, the Potency entry in [7], in assay [9], in assay [10], in assay [12], in assay [14] and in assay [15] was “inactive” throughout. For the same compound, the Potency entry in [16] is “inactive”. The compound was classed as inactive in assay [8] and in assay [13].
Consider `COc1ccc(C(=O)c2ccccc2)c(O)c1`, for which the Potency result in assay [1], in assay [2], in assay [4], in assay [5], in assay [6] and in [7] was “inactive” throughout. For the same compound, the Potency result in [9], in assay [10], in assay [11], in assay [12] and in [14] was “inactive” throughout. In addition, the Potency was 30.1 µM (active) in [3]; 60.1 µM (active) and 54.5 µM (active) in assay [15]; 44.1 µM (active) in [16]. In addition, the outcome in [8] and in assay [13] was inactive.
